In PubChem BioAssay (NCI) one finds growth inhibition data, which are given here for ten compounds.

Structures are written as SMILES. About 79,000 compounds went through this panel and 15% of them were active in at least one assay; those are over-represented in the sample as a whole. A number with no mark means an inactive call. The source made the active and inactive calls. Cut-off read from the data, not from the text of the source: active = growth inhibition above about 70%; inactive = the rest.

Assay [1] can be described thus: NCI Yeast Anticancer Drug Screen. Data for the rad50 strain (AID 155).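 Note: 0% = growth of vehicle-only cultures of the same strain.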 The settings on record: S. cerevisiae rad50 strain growth inhibition, hits give high values. The method in brief:
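Genetically altered yeast (DNA repair pathway); compound treatment; growth inhibition vs vehicle ctrl.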

A short description of assay [2]: NCI Yeast Anticancer Drug Screen. Data for the mec2-1 strain (AID 157). The settings on record: S. cerevisiae mec2-1 strain, hits give high values. The method in brief: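 mec2-1 yeast strain, carrying an alteration in DNA damage repair or cell cycle control, was exposed to compounds; growth inhibition was measured relative to vehicle-treated controls.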
Assay [3] can be described thus: NCI Yeast Anticancer Drug Screen. Data for the sgs1 mgt1 strain (AID 161).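 Note: 0% = growth of cultures given vehicle only.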 Conditions: S. cerevisiae sgs1 mgt1 strain, hits give high values. The method in brief: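 This yeast growth screen uses a strain with defined DNA-repair lesions; compound-treated growth is compared with vehicle-treated growth.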
The nature of assay [4]: NCI Yeast Anticancer Drug Screen. Data for the cln2 rad14 strain (AID 165).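 Note: 0% = growth equal to vehicle treated cultures.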 Conditions: S. cerevisiae cln2 rad14 strain, hits give high values. The gist of the method: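 Yeast carrying cln2 and rad14 alterations (cell cycle control and DNA damage repair) were exposed to compounds. Growth inhibition was measured against vehicle-treated controls.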
Assay [5] can be described thus: NCI Yeast Anticancer Drug Screen. Data for the bub3 strain (AID 167). The settings on record: S. cerevisiae bub3 mutant strain, hits give high values. The gist of the method:
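Yeast carrying a defined mutation is treated with each compound, and growth is compared with that of vehicle-exposed cells to give inhibition.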

Assay [6] can be described thus: NCI Yeast Anticancer Drug Screen. Data for the mlh1 rad18 strain (AID 175). The settings on record: S. cerevisiae mlh1 rad18 strain growth inhibition, hits give high values. The gist of the method: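 Growth inhibition of the yeast strain was measured after compound exposure and expressed relative to vehicle-treated controls. The strain carries defined defects in DNA damage repair.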

The mark [7] stands for this setting: at 5.0 µM (retest, dose inferred, filed as 0.5).
Where [8] appears, read: at 50.0 µM (retest, dose inferred, filed as 5.0).

In the case of `Cc1cc(N)cc(C)c1-c1c(N)cc(Br)cc1Br`, the growth inhibition was -1% in assay [1] (setting [7]); -10% in assay [1] (setting [8]); 98.1% (active) in assay [1] (at 50.0 µM); -3% in assay [2] (setting [7]); -6% in assay [2] (setting [8]); 97.5% (active) in assay [2] (at 50.0 µM). Also, the growth inhibition in assay [3] (setting [7]) was -4%; in assay [3] (setting [8]), -9%; in assay [3] (at 50.0 µM), 98.3% (active); in assay [4] (setting [7]) it was 1%; in assay [4] (setting [8]), -10%; in assay [4] (at 50.0 µM), 96.6% (active). The growth inhibition in assay [5] (setting [7]) is -7%; in assay [5] (setting [8]) it was -13%; in assay [5] (at 50.0 µM) it was 98.1% (active); in assay [6] (setting [7]) it was -2%; in assay [6] (setting [8]), -9%; in assay [6] (at 50.0 µM), 97.9% (active).

As for `CNC(=O)OCC1=CC(=O)C(OC)=C(OC)C1=O`, the growth inhibition is -15% in assay [1] (setting [7]); -8% in assay [1] (setting [8]); 4.5% in assay [1] (at 50.0 µM); -12% in assay [2] (setting [7]); -14% in assay [2] (setting [8]); 11.9% in assay [2] (at 50.0 µM). Further, the growth inhibition in assay [3] (setting [7]) is -10%; in assay [3] (setting [8]), -2%; in assay [3] (at 50.0 µM), 28.4%; in assay [4] (setting [7]) it was -6%; in assay [4] (setting [8]), -5%; in assay [4] (at 50.0 µM), 9.55%. Also, the growth inhibition is -9% in assay [5] (setting [7]); -6% in assay [5] (setting [8]); -20.6% in assay [5] (at 50.0 µM); -8% in assay [6] (setting [7]); -5% in assay [6] (setting [8]); 8.95% in assay [6] (at 50.0 µM).

With `CC(C)C[C@H](NC(=O)[C@H](Cc1ccccc1)NC(=O)c1cnccn1)B(O)O`, the growth inhibition is 55% in assay [1] (setting [7]); 87% (active) in assay [1] (setting [8]); 55.8% in assay [1] (at 50.0 µM); 33% in assay [2] (setting [7]); 70% (active) in assay [2] (setting [8]); 30.4% in assay [2] (at 50.0 µM). In addition, the growth inhibition was 52% in assay [3] (setting [7]); 78% (active) in assay [3] (setting [8]); 60.9% in assay [3] (at 50.0 µM); 76% (active) in assay [4] (setting [7]); 94% (active) in assay [4] (setting [8]); 72.9% (active) in assay [4] (at 50.0 µM). The growth inhibition is 69% in assay [5] (setting [7]); 90% (active) in assay [5] (setting [8]); 72.6% (active) in assay [5] (at 50.0 µM); 55% in assay [6] (setting [7]); 79% (active) in assay [6] (setting [8]); 66.7% in assay [6] (at 50.0 µM).

`CCCCCCCCN/N=C(/C)CCCCCO`: the growth inhibition in assay [1] (setting [7]) was -6%; in assay [1] (setting [8]) it was 4%; in assay [1] (at 50.0 µM), -14.2%; in assay [2] (setting [7]) it was 4%; in assay [2] (setting [8]), 9%; in assay [2] (at 50.0 µM) it was -11.8%. For the same compound, the growth inhibition in assay [3] (setting [7]) was 1%; in assay [3] (setting [8]) it was 1%; in assay [3] (at 50.0 µM), -12.7%; in assay [4] (setting [7]) it was -67%; in assay [4] (setting [8]), -2%; in assay [4] (at 50.0 µM), 22.8%. The growth inhibition in assay [5] (setting [7]) is 1%; in assay [5] (setting [8]), -80%; in assay [5] (at 50.0 µM) it was 15.9%; in assay [6] (setting [7]) it was -1%; in assay [6] (setting [8]) it was -12%; in assay [6] (at 50.0 µM) it was -23.6%.

`Cc1ccc(NNC2=NC(=S)NC(=O)C2)cc1`: the growth inhibition in assay [1] (setting [7]) is 12%; in assay [1] (setting [8]) it was 97% (active); in assay [1] (at 50.0 µM), 97.5% (active); in assay [2] (setting [7]) it was 8%; in assay [2] (setting [8]), 98% (active); in assay [2] (at 50.0 µM), 96.9% (active). The growth inhibition is 18% in assay [3] (setting [7]); 97% (active) in assay [3] (setting [8]); 80.6% (active) in assay [3] (at 50.0 µM); -8% in assay [4] (setting [7]); 95% (active) in assay [4] (setting [8]); 84.8% (active) in assay [4] (at 50.0 µM). In addition, the growth inhibition in assay [5] (setting [7]) was 9%; in assay [5] (setting [8]), 97% (active); in assay [5] (at 50.0 µM), 97.8% (active); in assay [6] (setting [7]) it was 18%; in assay [6] (setting [8]), 97% (active); in assay [6] (at 50.0 µM), 98.3% (active).

In the case of `COC1CCCCC1C(=O)C(C#N)C1CCCCC1C1CCCCC1` (stereo not given), the growth inhibition was 4% in assay [1] (setting [7]); -2% in assay [1] (setting [8]); 96% (active) in assay [1] (at 50.0 µM); 3% in assay [2] (setting [7]); -6% in assay [2] (setting [8]); 95.5% (active) in assay [2] (at 50.0 µM). The growth inhibition is 7% in assay [3] (setting [7]); 7% in assay [3] (setting [8]); 97% (active) in assay [3] (at 50.0 µM); -5% in assay [4] (setting [7]); 0% in assay [4] (setting [8]); 98.5% (active) in assay [4] (at 50.0 µM). Moreover, the growth inhibition is -3% in assay [5] (setting [7]); -3% in assay [5] (setting [8]); 96.7% (active) in assay [5] (at 50.0 µM); 0% in assay [6] (setting [7]); 3% in assay [6] (setting [8]); 98.3% (active) in assay [6] (at 50.0 µM).

Turning to `Cc1cnc(Sc2c([N+](=O)[O-])ncn2C)nc1`, the growth inhibition in assay [1] (setting [7]) is 3%; in assay [1] (setting [8]), 8%; in assay [1] (at 50.0 µM), 71.8% (active); in assay [2] (setting [7]), 6%; in assay [2] (setting [8]), 7%; in assay [2] (at 50.0 µM), 98.2% (active). The growth inhibition in assay [3] (setting [7]) was 3%; in assay [3] (setting [8]) it was 9%; in assay [3] (at 50.0 µM) it was 63.7%; in assay [4] (setting [7]), 0%; in assay [4] (setting [8]) it was 7%; in assay [4] (at 50.0 µM) it was 41.5%. The growth inhibition is 1% in assay [5] (setting [7]); 4% in assay [5] (setting [8]); 99.5% (active) in assay [5] (at 50.0 µM); -1% in assay [6] (setting [7]); 3% in assay [6] (setting [8]); 80.1% (active) in assay [6] (at 50.0 µM).

With `NC(Cc1ccnnc1)C(=O)O` (stereo not given), the growth inhibition was -10% in assay [1] (setting [7]); -5% in assay [1] (setting [8]); -8.6% in assay [1] (at 50.0 µM); 10% in assay [2] (setting [7]); -7% in assay [2] (setting [8]); -36.4% in assay [2] (at 50.0 µM). The growth inhibition is -7% in assay [3] (setting [7]); -10% in assay [3] (setting [8]); -36.2% in assay [3] (at 50.0 µM); -7% in assay [4] (setting [7]); -11% in assay [4] (setting [8]); 29.1% in assay [4] (at 50.0 µM). Also, the growth inhibition was -13% in assay [5] (setting [7]); -9% in assay [5] (setting [8]); -22.9% in assay [5] (at 50.0 µM); -16% in assay [6] (setting [7]); -17% in assay [6] (setting [8]); -14.9% in assay [6] (at 50.0 µM).

For the compound `Cc1ccc(NNC(=O)C(O)C(O)C(O)C(O)CO)cc1` (stereo not given), the growth inhibition in assay [1] (setting [7]) was 98% (active); in assay [1] (setting [8]), 98% (active); in assay [1] (at 50.0 µM) it was -2.2%; in assay [2] (setting [7]) it was 99% (active); in assay [2] (setting [8]), 99% (active); in assay [2] (at 50.0 µM) it was 2.6%. The growth inhibition in assay [3] (setting [7]) was 99% (active); in assay [3] (setting [8]), 99% (active); in assay [3] (at 50.0 µM), 7.85%; in assay [4] (setting [7]), 99% (active); in assay [4] (setting [8]), 99% (active); in assay [4] (at 50.0 µM), 41.8%. Also, the growth inhibition in assay [5] (setting [7]) is 98% (active); in assay [5] (setting [8]) it was 99% (active); in assay [5] (at 50.0 µM), 8.25%; in assay [6] (setting [7]), 99% (active); in assay [6] (setting [8]), 99% (active); in assay [6] (at 50.0 µM) it was 1.2%.

Regarding `COc1ncc(Br)cc1C(=O)NCCc1ccc(S(=O)(=O)NC(=O)NC2CCCCC2)cc1`, the growth inhibition is 4% in assay [1] (setting [7]); 96% (active) in assay [1] (setting [8]); 92.8% (active) in assay [1] (at 50.0 µM); 5% in assay [2] (setting [7]); 94% (active) in assay [2] (setting [8]); 95.5% (active) in assay [2] (at 50.0 µM). The growth inhibition in assay [3] (setting [7]) is -1%; in assay [3] (setting [8]) it was 94% (active); in assay [3] (at 50.0 µM), 95.3% (active); in assay [4] (setting [7]), 5%; in assay [4] (setting [8]) it was 96% (active); in assay [4] (at 50.0 µM) it was 96.2% (active). Further, the growth inhibition in assay [5] (setting [7]) was 18%; in assay [5] (setting [8]) it was 97% (active); in assay [5] (at 50.0 µM), 94.2% (active); in assay [6] (setting [7]) it was 11%; in assay [6] (setting [8]), 94% (active); in assay [6] (at 50.0 µM) it was 94.9% (active).
